# Measurements reported in PubChem BioAssay AID1645860 (Buhrlage Lab, Dana-Farber Cancer Institute and Novartis …, 2021).
# In all, about 47,000 compounds went through this assay and about 2,500 (5.3%) were called active. No stated cut-off is given here; in the data, active means inhibition above about 30%; inactive means the rest. The list comes from a sample in which actives are over-represented; it also holds similar structures and randomly drawn compounds.
# Molecular target: Ubiquitin carboxyl-terminal hydrolase 30 (Homo sapiens) (UniProt Q70CQ3)
# Experiment: blocks human USP30 ubiquitin-rhodamine cleavage (AID 1645860)
# Details: purified USP30, Ub-rhodamine cleavage fluorescence; at 25 µM; stronger effect = higher value
# Ubiquitin carboxyl-terminal hydrolase 30 (Homo sapiens), sequence (Q70CQ3 whole entry, looked up): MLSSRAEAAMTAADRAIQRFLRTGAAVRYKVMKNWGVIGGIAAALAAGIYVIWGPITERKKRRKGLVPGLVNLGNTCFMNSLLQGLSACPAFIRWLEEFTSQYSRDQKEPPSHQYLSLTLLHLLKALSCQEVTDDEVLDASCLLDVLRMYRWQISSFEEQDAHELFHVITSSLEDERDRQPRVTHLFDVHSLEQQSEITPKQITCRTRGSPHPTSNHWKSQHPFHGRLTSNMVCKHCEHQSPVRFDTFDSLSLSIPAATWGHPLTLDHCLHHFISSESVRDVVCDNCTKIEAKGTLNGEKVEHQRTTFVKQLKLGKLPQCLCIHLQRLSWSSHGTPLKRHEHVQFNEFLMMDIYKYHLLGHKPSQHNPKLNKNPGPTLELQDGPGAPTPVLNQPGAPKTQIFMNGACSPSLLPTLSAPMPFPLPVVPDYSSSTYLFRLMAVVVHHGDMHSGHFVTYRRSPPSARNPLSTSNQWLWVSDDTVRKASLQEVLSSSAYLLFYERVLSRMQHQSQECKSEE
row,Compound,inhibition
1,COc1ccccc1NC(=O)c1cccc(S(=O)(=O)N2CCc3ccccc32)c1,-7.37% (inactive)
2,COCC(=O)N1CCCCCC1C1CCN(c2nn3cc(C)nc3s2)CC1 (stereo not given),16.4% (inactive)
3,O=C(Nc1ccccc1)c1ccc2c(c1)OCCCO2,3.42% (inactive)
4,COc1ccc(C(=O)CSc2nnc(CC(=O)Nc3ccc(C)cc3)n2C)cc1OC,9.07% (inactive)
5,CC1(C)OC(=O)[C@@]2(C)N[C@]1(C)C[C@@H]2C(=O)Nc1ccc(O)cc1,-11.1% (inactive)
6,CCCN1CCN(Cc2nc(-c3ccc(N4CCCCCC4)nc3)no2)CC1,-26.8% (inactive)
7,COc1ccc(SCc2nc(N)nc(Nc3ccccc3)n2)cc1,-33% (inactive)
8,COc1ccc(-c2noc(C3(c4ccccc4)CCOCC3)n2)cc1,32.8% (active)
9,COc1cccc(NC(=O)N2CC[C@H]3N(C)CC[C@@]3(C(=O)N3CCCC3)CC2)c1,-23.3% (inactive)
10,Cc1cc(C)n(-c2ccc(C(=O)NCC(c3ccccc3)c3c[nH]c4ccccc34)cc2)n1 (stereo not given),-19.5% (inactive)
11,CC(C)n1cnc2c1C(C(=O)N1CCN(C)CC1)N(Cc1ccccc1)CC2 (stereo not given),9.34% (inactive)
12,CCc1ccccc1N1C(=O)CN(S(C)(=O)=O)CC1(C)C(=O)NC1CCCCC1 (stereo not given),19.9% (inactive)
13,CCOc1ccccc1-c1nc(-c2nnn(Cc3ccccc3)c2C)no1,51.6% (active)
14,CC(C)c1noc2ncc(-c3nnc(C4CC4)o3)cc12,-9.16% (inactive)
15,CCS(=O)(=O)N1CCc2c(nc(C3CCCN3)nc2NC)C1 (stereo not given),-56.6% (inactive)
16,Cc1cnc(NC(=O)Cn2cnc3c2c(=O)n(C)c(=O)n3C)s1,30.8% (active)
17,CCOc1ncccc1C(=O)NNC(=O)c1cn(-c2ccccc2)nc1-c1ccccc1,-0.192% (inactive)
18,CC12C(=O)N(CCCN3CCOCC3)CC(=O)N1CCc1c2[nH]c2ccccc12 (stereo not given),7.84% (inactive)
19,COc1ccc(-c2nn(-c3ccccc3)cc2C(=O)N2CCCCC2)cc1,-1.66% (inactive)
20,COc1cccc(OCC(=O)N2CC(=O)Nc3ccccc32)c1,-14.6% (inactive)
